Assay outcomes as filed in PubChem.
Shown is part of a subset that was picked to be rich in hits.
TbPYK inhibitor = T. brucei pyruvate kinase inhibition. TbPYK enzyme, Kinase-Glo Plus ATP luminescence, 45 min. Potency, µM (series often up to 76.8 µM), actives largely listed as inhibitors. 0.12% of 410,000 active; note: nearly all actives have a fitted effect of over 50% in size
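T. brucei PYK with substrate was exposed to pin-transferred compounds across a concentration series, then started with 130 uM ADP (final). After 45 min at room temperature, Kinase-Glo Plus luminescence was read, normalized and curve-fitted.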
LmPK inhibitor = inhibitors of Leishmania mexicana pyruvate kinase. Q27686. purified LmPK, Kinase-Glo ATP luminescence, 1 h. Potency, µM (doses to about 57.5 µM), hits mostly inhibitors. 0.37% of 290,000 active. AID 1721
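ATP generated from ADP (0.1 mM) and PEP (0.5 mM) by 0.1 nM LmPK over 1 h at room temperature (pH 7.2 imidazole buffer) was detected by coupled luciferase luminescence. Values were normalized to uninhibited and no-enzyme wells.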
Sm TGR inh = inhibitors of Schistosoma mansoni thioredoxin glutathione reductase | Q962Y6 | purified TGR, DTNB reduction, TNB absorbance 405 nm | Potency, µM (series often up to 114 µM), usual class: inhibitors | 3% of 360,000 active | AID 485364; note: nearly all actives have a fitted effect of over 60% in size
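First, TGR (20 nM dispensed) and NADPH were mixed with compound. Second, a 15 min room-temperature incubation followed. Third, further NADPH and then DTNB were added to start the reaction. Finally, TNB absorbance was monitored kinetically.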
FBPA Giardia inh = Giardia lamblia aldolase inhibition | Potency, µM (doses to about 59.6 µM), usual class: inhibitors | purified Giardia FBPA | 0.71% of 290,000 active; note: nearly all actives have a fitted effect of over 55% in size
Target sequence (A8B2U2 whole entry, looked up): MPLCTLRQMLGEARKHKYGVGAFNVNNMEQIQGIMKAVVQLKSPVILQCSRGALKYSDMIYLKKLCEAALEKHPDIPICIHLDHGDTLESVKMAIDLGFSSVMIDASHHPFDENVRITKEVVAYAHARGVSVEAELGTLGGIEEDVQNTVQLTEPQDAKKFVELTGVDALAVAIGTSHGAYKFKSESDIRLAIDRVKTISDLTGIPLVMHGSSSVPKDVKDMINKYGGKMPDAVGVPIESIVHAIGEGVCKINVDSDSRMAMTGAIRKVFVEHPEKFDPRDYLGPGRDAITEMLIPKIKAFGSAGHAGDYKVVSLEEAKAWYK
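Giardia FBPA (40 nM reagent) was preincubated 10 min at RT with compound (up to 57.5 uM final), then substrate plus GAPDH/TPI/NAD/arsenate coupling system with diaphorase/resazurin was added; resorufin fluorescence (525/598 nm) was read after 20 min.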
Shiga toxin inh = inhibitors of Shiga toxin in Vero cells; Vero cells, Shiga toxin protein synthesis inhibition reporter; inhibition, % at 38.7 µM; 9.2% of 290,000 active; in the data active = inhibition mostly above about 28%, no sharp cut-off; inactive = mostly below about 43%
Cycloheximide cs = affects cycloheximide protein synthesis inhibition readout, counter-screen; max response, %; cell reporter, cycloheximide protein synthesis inhibition counterscreen; 12% of 300,000 active; in the data active = max response mostly above about 13%, no sharp cut-off; inactive = mostly below about 14%; note: read at 38.3 µM for the half of the compounds with a filed dose
Numbers stand for hits; n = inactive; u = inconclusive; x = not tested or not shown; [ ] = another dose, or the depositor's remark. Unless noted, calls come from the whole dose curve; as a rule, active = well fitted curve in the direction sought with a large enough effect; inconclusive = small, poorly fitted or top-dose-only effect, or another doubt; inactive = no such curve, though single readings can be large; an effect the other way counts as inactive or inconclusive.

SMILES	TbPYK inhibitor	LmPK inhibitor	Sm TGR inh	FBPA Giardia inh	Shiga toxin inh	Cycloheximide cs
COC(=O)c1ccc(N/C=C\C(=O)c2ccc3c(c2)OCO3)cc1	n	n	n	n	56.6	17.8
Fc1ccccc1NC(=S)N1CCOCC1	n	n	n	n	n	n
O=[N+]([O-])/C(C(Cl)=C(Cl)Cl)=C(/NC1CC1)Sc1ccccc1	n	n	4µM	u	n	n
C/C(=N\NC(=O)c1ccn(C)n1)c1ccco1	n	n	n	n	85	40
Cc1ccc(/C=C2/CCc3c([nH]c4ccccc34)C2=O)cc1	n	n	n	n	52.4	28.6
CCC(Sc1nnc2c(n1)[nH]c1ccccc12)C(=O)Nc1nnc(C(C)C)s1 (stereo not drawn)	n	x	n	x	x	x
COc1cccc2c1cc1c(=O)n(CC(=O)NCc3ccco3)nc(C)n12	n	x	n	x	x	x
O=C(Nc1cc(Cl)ccc1N1CCOCC1)c1ccc2c(c1)OCCO2	n	n	x	n	n	n
Cn1c(SCCC#N)nnc1-c1ccc(F)cc1	x	n	n	n	n	n
OC1CCCN(c2c3c(nc4cc(-c5cccc(F)c5)nn24)CCCC3)C1 (stereo not drawn)	n	n	x	n	80	57
CC(C)N(C1=CC(=O)OC12CCCCC2)C(C)C	n	n	n	n	n	n
O=C(Nc1cccc(C(F)(F)F)c1)c1cc(-c2ccco2)on1	n	n	n	n	n	n
C=C1c2ccccc2O[C@H](C(=O)OCC)[C@@H]1CC(C)(C)c1ccccc1	x	x	x	n	n	n
Cc1ccc(-c2cc(C(=O)N3CCCC3)c3ccccc3n2)s1	n	n	n	x	52	20
Cc1ccc(N2CCN(C(=O)C3CCN(S(=O)(=O)c4ccc5c(c4)oc(=O)n5C)CC3)CC2C)cc1 (stereo not drawn)	n	x	n	x	x	x
COc1ccc(C(=O)N/N=C/C(=O)c2ccccc2)cc1	n	n	n	n	49	43
CCc1cc2c(SCC(=O)c3ccc(C)cc3)ncnc2s1	n	n	n	n	n	n
Fc1ccc(-n2nnc(-c3ccccc3)n2)cc1	n	n	n	n	n	n
Nc1ccccc1-n1cccc1	n	n	n	n	n	13
O=C(N/N=C/c1cc2ccccc2nc1Cl)[C@H]1C[C@@H]1c1ccccc1	n	n	n	n	n	n
Cc1ccc(C(=O)c2cc3c(cc2N)OCCO3)cc1	n	n	n	n	n	n
O=C(C[n+]1cc[nH]c1)c1ccc(Cl)cc1	n	n	n	u	n	n
CCn1cc(S(=O)(=O)Nc2ccc3c(c2)OCCO3)cn1	n	n	n	n	77	76
C/C(N)=C(/C#N)C(=O)CSc1nnnn1-c1ccc(C)cc1	n	n	n	n	n	36
NS(=O)(=O)c1ccc(CCNC(=O)c2ccc3ccccc3n2)cc1	n	n	n	n	45.0	33.7
SMILES	TbPYK inhibitor	LmPK inhibitor	Sm TGR inh	FBPA Giardia inh	Shiga toxin inh	Cycloheximide cs
O=C(CSc1nc2c([nH]c3ccccc32)c(=O)n1-c1ccccc1)N1CCCC1	n	x	n	x	x	x
Fc1ccc(-c2cnn3c(-c4ccncc4)ccnc23)cc1	n	n	n	n	73	22
CCn1c(CNC(=O)c2ccc(OC)cc2)nnc1SCC(=O)Nc1ccc(C)cc1	n	x	n	x	x	x
Cc1nc(S(=O)(=O)N2CCN(c3cccc(Cl)c3)CC2)cn1C	n	x	n	x	x	x
O=C(NC1CCCC1)c1cc(-c2ccccc2Cl)on1	n	n	n	n	107	43
NS(=O)(=O)c1ccc(CNc2ccc3ccccc3n2)cc1	n	n	n	u	88.2	n
O=C(Cn1cnc2ccccc21)c1ccc(Cl)cc1	n	n	n	n	n	28
Cc1cc(Cl)ccc1OCC(=O)N1CCC(c2nc3ccccc3o2)CC1	n	x	n	x	x	x
CCCCn1c(O)c(N=Nc2ccccn2)c2ccccc21	n	n	n	n	n	n
O=C(CCNc1ccc(F)cc1)c1cc2ccccc2o1	n	n	0.316µM	n	n	n
Cc1ccc(CNC(=O)c2ccccc2N)cc1	n	n	n	n	n	n
O=C(NC1CCCCC1)N1CCCC(c2nc(-c3cccs3)no2)C1 (stereo not drawn)	n	n	n	x	n	n
Cc1ccc(-c2nc(CS(=O)CC(=O)NCCN3CCCC3)c(C)o2)cc1 (stereo not drawn)	n	n	n	n	n	n
COCCNC(=O)CSc1nc2ccc(N3CCOCC3)cc2c(=O)n1Cc1ccc(OC)cc1	n	n	n	u	n	28
Cc1ccc2c(n1)Oc1ccc(C(C)C(=O)OCC(=O)N(C)C)cc1C2 (stereo not drawn)	n	x	x	x	x	x
CC(=O)OCC(NC(=O)C(C)NC(=O)OC(C)(C)C)C1OC(n2ccc(=O)[nH]c2=O)C(OC(C)=O)C1OC(C)=O (stereo not drawn)	x	x	x	n	n	n
CC(=O)c1ccc(OCCCN2CCCCC2)cc1	n	n	n	u	n	n
COC(=O)c1ccc(NC(=O)CSc2nc3ccccc3c(=O)[nH]2)cc1	n	n	n	n	n	n
COc1ccc(S(=O)(=O)Nc2ccccc2)cc1	n	x	x	x	x	x
Cc1cccc2sc(N(CCCN(C)C)C(=O)c3ccc4ncsc4c3)nc12	n	n	n	n	37.6	19.7
Cc1ccc(Nc2c(-c3ccc(C)s3)nc3ncccn23)cc1	n	x	n	x	x	x
CN(Cc1ccco1)c1ncnc2ccc(-c3cccc(Cl)c3)cc12	x	x	n	x	x	x
CCOC(=O)c1ccc(NC(=O)/C=C/c2cccs2)cc1	n	n	n	n	109	46
CCN(CC)CCCNc1nc(-n2nc(C)cc2C)nc2sc3c(c12)CC(C)(C)OC3	n	n	n	n	n	13.1
COc1ccccc1-c1c(C)nn2c(N)c(-c3ccc(Cl)cc3)cnc12	n	n	n	n	x	n
SMILES	TbPYK inhibitor	LmPK inhibitor	Sm TGR inh	FBPA Giardia inh	Shiga toxin inh	Cycloheximide cs
O=C(Nc1ccc(Cl)c(NC(=O)c2cccs2)c1)c1ccco1	n	n	n	n	n	n
Cc1cc(NC(=O)c2cccc(S(=O)(=O)N3CCCCC3)c2)no1	n	n	n	x	n	9.3
COCCN(C(=O)c1ccco1)c1nnc(-c2ccc(F)cc2)s1	n	n	x	n	n	23
Cc1ccc2[nH]c(=O)c(C(c3nnnn3CC3CCCO3)N3CCOCC3)cc2c1 (stereo not drawn)	n	n	n	n	n	n
COc1ccc(NC(=O)CSc2c3c(nc4ccc(Cl)cc24)CCCC3)cc1Cl	n	x	n	x	x	x
COc1cccc(CCNC(=O)CCc2nnc(-c3ccc4c(c3)OCO4)o2)c1	n	n	n	x	n	n
O=C(Nc1ccc(C(=O)NCC2CCN(Cc3ccccc3F)CC2)cc1)C1=CSCCO1	n	n	n	x	n	14
CCCCCN1CC(=O)N2Cc3[nH]c4ccccc4c3C[C@H]2C1=O	n	n	n	n	n	n
Clc1ccccc1Nc1nc2ccccc2o1	u	x	n	x	x	x
